Rows were chosen to be rich in hits. Some 3.1% of all compounds tested hit in one or more screens of this group.
MEKK3 PB1 HTS = raises or lowers MEK5 binding to the human MEKK3 PB1 domain; Q99759; bead-based flow cytometry, Alexa488-MEK5 binding to MEKK3; actives lie on both sides; 0 = blocked by unlabeled MEK5, 100 = vehicle; binding response (% of control), % at 10 µM; 290,000 compounds, 1.4% hits; AID 1529;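 active means binding response more than 3 SD above or below the average of its plate-row segment, actives on both sides; inconclusive means wells at one plate position flagged as instrument error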;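 further: Alexa488 bead fluorescence after subtracting the streptavidin-only scavenger bead signal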
MEKK2 WT-MEK5 = raises or lowers MEK5 binding to wildtype human MEKK2 PB1 domain; 290,000 compounds, 1.1% hits; bead flow cytometry, Alexa488-MEK5 binding to MEKK2 WT; actives lie on both sides; Q9Y2U5; binding response (% of control), % at 10 µM; AID 1531; in the data active means binding response below about 67% or above about 130%; inconclusive means no clear call, values can overlap the other calls; inactive means in between
UBC13 inh = human UBC13 polyubiquitination inhibition | inhibition, % at 20 µM | UBC13 polyubiquitin chain formation, TR-FRET | 330,000 compounds, 0.47% hits | P61088; in the data active means inhibition above about 45%, passing the limit was not always enough; inconclusive means no clear call, values can overlap the other calls
Target sequence (P61088 whole entry, looked up): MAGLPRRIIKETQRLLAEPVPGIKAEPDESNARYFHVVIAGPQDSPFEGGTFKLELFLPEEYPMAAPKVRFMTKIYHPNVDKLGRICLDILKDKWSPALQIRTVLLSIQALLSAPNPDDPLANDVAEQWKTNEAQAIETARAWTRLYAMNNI
PREPL inhibitor = human PREPL enzyme inhibition; Q4J6C6; recombinant PREPL, fluorescence polarization activity-based probe; inhibition, % at 5.96 µM; 320,000 compounds, 0.68% hits
ATG4B inhibitor = blocks human ATG4B protease cleavage of LC3 substrate; Q9Y4P1; ATG4B cleavage of LC3-PLA2, NBD-HPC fluorescence, 1 h; inhibition, % at 8.33 µM; 340,000 compounds, 0.51% hits; in the data active means inhibition above about 40%
Target sequence (Q9Y4P1 whole entry, looked up): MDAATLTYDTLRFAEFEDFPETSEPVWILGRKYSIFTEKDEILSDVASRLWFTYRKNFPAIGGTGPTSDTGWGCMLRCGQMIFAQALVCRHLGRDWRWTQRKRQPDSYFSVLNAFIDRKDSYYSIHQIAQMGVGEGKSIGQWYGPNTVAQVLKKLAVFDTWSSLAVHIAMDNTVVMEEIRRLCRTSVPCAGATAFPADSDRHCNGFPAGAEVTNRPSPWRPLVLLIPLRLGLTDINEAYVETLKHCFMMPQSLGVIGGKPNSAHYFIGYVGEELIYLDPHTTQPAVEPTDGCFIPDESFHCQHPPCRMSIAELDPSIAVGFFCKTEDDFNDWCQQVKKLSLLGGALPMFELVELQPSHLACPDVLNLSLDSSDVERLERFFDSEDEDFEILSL
MEKK2 mut-MEK5 = signal of MEK5 binding to mutant human MEKK2 PB1 domain; 290,000 compounds, 0.35% hits; bead flow cytometry, Alexa488-MEK5 binding to MEKK2 mutant; percent response, % at 10 µM; in the data active means percent response above about 24%, passing the limit was not always enough
PREPL inh cf = human PREPL inhibition, confirmation; AID 2803; inhibition, % at 5.96 µM; 2,000 compounds, 67% hits; shares compounds with PREPL inhibitor; recombinant PREPL, fluorescence polarization activity probe
A number is an active result; i = inactive; ? = inconclusive; nt = not tested or not shown; [ ] = another dose, or the depositor's remark. Unless noted, no stated cut-off is given here; in the data, active means inhibition above about 43%; inactive means the rest.

SMILES | MEKK3 PB1 HTS | MEKK2 WT-MEK5 | UBC13 inh | PREPL inhibitor | ATG4B inhibitor | MEKK2 mut-MEK5 | PREPL inh cf
CC(C)(O)CN(CCCNC(=S)Nc1ccccc1)C(=S)Nc1ccccc1 | nt | nt | nt | nt | i | nt | nt
C#CCOCCOCCOCCNc1nc(N2CCN(C(=O)[C@H](CCCN=C(N)N)n3cc(C(N)[C@@H](C)CC)nn3)CC2)nc(N2CCN(C(=O)[C@H](CCC(=O)O)n3cc([C@@H](N)CCCCN)nn3)CC2)n1 (stereo not given in full) | nt | nt | i | i | i | nt | nt
CCCCN(C(=O)c1ccc(N2CCCC2=O)cc1)c1c(N)n(CCC)c(=O)[nH]c1=O | nt | nt | i | i | i | nt | nt
CCN(CC(=O)Nc1c(F)cccc1F)C(=O)c1ccc(=O)n(C)n1 | nt | nt | nt | nt | i | nt | nt
Nc1c(Cl)ncnc1N/N=C/c1ccc2ccccc2n1 | i | i | nt | 64 | i | i | 53
Cc1[nH]c2ccc(C(=O)NCCCN3CCCCCC3)cc2c1C | i | 173 | i | 46 | i | 27 | i
N#CCCN(CCC#N)C(=O)C1c2ccccc2Oc2ccccc21 | i | i | i | 82 | i | i | i
COc1ccc(C(C)(C)C)cc1NC(=O)CCc1c(C)noc1C | nt | nt | i | i | i | nt | nt
CC1CCN(Cc2c(O)ccc3c(=O)c(-c4nc5ccccc5s4)c(N)oc23)CC1 | i | i | i | 44 | i | i | i
Cc1ccccc1NC(=O)CCCSc1nc2ccccc2s1 | i | i | i | i | i | i | nt
O=C(CN1C(=O)c2ccc([N+](=O)[O-])cc2C1=O)NC1CCCCCC1 | nt | nt | i | i | i | nt | nt
CCc1nnc(NC(=O)CSc2ccc(-c3ccc(-n4cccn4)cc3)nn2)s1 | nt | nt | i | i | i | nt | nt
Cc1ccc(CSC2=NCCN2S(=O)(=O)c2ccc(F)cc2)cc1 | i | i | i | i | i | i | nt
CCN(CC)Cc1ccccc1CNC(=O)c1cccc(S(=O)(=O)Nc2ccc3c(c2)OCO3)c1 | nt | nt | i | i | i | nt | nt
CC(=O)n1cc([C@@H]2C=C(C(=O)NCc3ccccc3)O[C@H](OCc3ccc(CO)cc3)C2)c2ccccc21 | i | i | i | i | i | i | nt
COC(=O)CCC(=O)OC1(C)C(=O)C2=CN(Cc3ccccc3)C(c3ccc(OC)cc3)=CC2=C(Br)C1=O (stereo not given) | i | -6.0 | i | 46 | i | i | i
COc1ccc(C(=O)c2c3ccc(C(F)(F)F)cc3[n+]([O-])n2CCCC(N)=O)cc1 | nt | nt | i | i | i | nt | nt
COc1cccc(NC(=O)C(NC2CCCC2)c2ccccc2)c1 (stereo not given) | i | i | i | i | i | i | nt
Cc1ccc(-c2nc3ccccc3o2)cc1NC(=O)c1ccc2c(c1)OCO2 | i | i | i | i | i | i | nt
CCN1CCn2c3c(c4cc(Cl)ccc42)CCCC31 (stereo not given) | i | i | i | i | i | i | nt
COc1ccc(CCNC(=O)c2cc3c(=O)n4cccc(C)c4nc3n(CCCN3CCOCC3)c2=N)cc1 | i | i | i | 53 | i | i | 56
COCCNC(=O)c1ccc(CS(=O)(=O)c2ccccc2OC)o1 | i | i | i | i | i | i | nt
C[C@H](CO)N1C[C@H](C)[C@@H](CN(C)C(=O)Nc2ccc(C(F)(F)F)cc2)Oc2ccc(NS(=O)(=O)c3cn(C)cn3)cc2C1=O | nt | nt | i | 47 | i | nt | i
CSc1ccc(-c2nc3cnccn3c2Nc2ccc3c(c2)OCO3)cc1 | i | i | i | 50 | i | i | 48
CN(C)c1ccc(C(CNC(=O)c2ccccc2F)c2c[nH]c3ccccc23)cc1 (stereo not given) | i | i | i | 47 | i | i | 51
SMILES | MEKK3 PB1 HTS | MEKK2 WT-MEK5 | UBC13 inh | PREPL inhibitor | ATG4B inhibitor | MEKK2 mut-MEK5 | PREPL inh cf
COc1ccc(-c2oc3ncn(CCN4CCOCC4)c(=N)c3c2-c2ccc(OC)cc2)cc1 | i | i | i | 48 | i | i | i
CCOC(=O)c1ccc(NC(=O)c2nc[nH]c2C(=O)N[C@@H](CC(C)C)C(=O)OC(C)(C)C)cc1 | i | i | i | i | i | i | nt
CC(C)Nc1ccc(Nc2ccnc3cc4ccccc4cc23)cc1 | i | 208 | i | 60 | i | 80 | 62
Cc1ccc(-n2nc3c(N4CCC(C(=O)N5CCN(C)CC5)CC4)nnc(C)c3c2C)cc1 | i | i | i | i | i | i | nt
COc1ccc(N2CCN(c3cc(C)nc4ccc(OC)cc34)CC2)cc1 | i | i | i | 43 | i | i | 50
CCc1ccc(CNc2ccc(N3CCN(C(C)=O)CC3)cc2)cc1 | i | i | i | 66 | i | i | 57
Cc1noc(C)c1S(=O)(=O)N(C)C[C@H]1Oc2c(NC(=O)Nc3ccc(C(F)(F)F)cc3)cccc2C(=O)N([C@H](C)CO)C[C@@H]1C | nt | nt | i | 52 | i | nt | 59
Clc1ccc(C2=C3CCCCn4c(-c5ccccc5)c[n+](c43)C2)cc1 | i | i | i | 50 | i | i | i
Cc1ccc(S(=O)(=O)Nc2ccc3c(c2)C(=O)N([C@H](C)CO)C[C@H](C)[C@@H](CN(C)C(=O)Nc2ccc(C(F)(F)F)cc2)O3)cc1 | nt | nt | i | 45 | i | nt | i
COC(=O)N/N=C/c1cccc(OC(=O)c2ccc3c(c2)OCO3)c1 | i | i | i | i | i | i | nt
Cc1cccc(NC(=S)NC(C)(C)CC(C)(C)C)c1 | i | i | i | i | i | i | nt
COc1cc(/C=N/n2c(C)n[nH]c2=S)ccc1OCc1ccc(F)cc1 | i | i | i | 50 | i | i | i
COC(=O)c1cc(CNC(=O)c2sccc2-c2ccccc2)ccc1OC | i | i | i | i | i | i | nt
C[C@H](CO)N1C[C@H](C)[C@@H](CN(C)C(=O)Nc2ccc(C(F)(F)F)cc2)Oc2ccc(NS(=O)(=O)c3ccc(F)cc3)cc2C1=O | nt | nt | i | 46 | i | nt | i
Cc1nc2cc(N)ccc2n1C1CCCCC1 | i | i | i | 49 | i | i | i
CC12CC3(C)CC(C)(C1)CC(C(=O)NCc1cccnc1)(C2)C3 | i | i | i | i | i | i | nt
O=C(CCC1CCCCC1)NC1CCCCC1 | nt | nt | i | i | i | nt | nt
O=C(N/C(=C\c1cccs1)C(=O)N1CCOCC1)c1cccs1 | i | i | i | i | i | i | nt
O=C(CCN1CCCCCC1)Nc1ccc2c(c1)OCCO2 | i | i | i | 45 | i | i | i
COCCCn1c(SCC(=O)Nc2oc(C)c3c(C)n[nH]c(=O)c23)nc2ccccc2c1=O | nt | nt | i | i | i | nt | nt
Cc1cc(C)n2nc(/C(C#N)=C/c3ccccn3)c(C#N)c2n1 | i | i | i | 65 | i | i | i
CN(C)CCN1C(=O)C(O)=C(C(=O)c2cc3ccccc3o2)C1c1ccc(N(C)C)cc1 (stereo not given) | i | i | i | 51 | i | i | 54

Source: PubChem (several laboratories)
